# According to PubChem BioAssay (Tox21):
# Results filed as inconclusive are left out. The source made the active and inactive calls. The call rests on the fitted dose curve; in most records, active means well fitted cell-killing curve with a large enough effect in the repeat runs; inconclusive means weak or mixed curves, or effect the other way; inactive means flat fitted curve, though single readings scatter.
# Assay: cAMP Responsive Elements (CRE) small molecule antagonists, cell-based qHTS assay: qHTS cell viability counter screen (AID 2060913); further: nearly all actives have a fitted effect of over 40% in size
# Settings: CRE-bla HEK293T viability, CellTiter-Glo luminescence, 5 h; series mostly up to 92.4 µM; viability change, negative = cytotoxic: at the top concentration
# Summary of the method: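 Cytotoxicity read in the same wells as the CRE-bla HEK293T antagonist assay: after 3 h compound with 0.25 uM NKH477 final and 2 h beta-lactamase substrate, CellTiter-Glo luminescence measured.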
# On the % scale 0 is the no-effect control and ±100 the full control effect; potency means the concentration at half of the fitted maximal effect.
SMILES,"viability change, negative = cytotoxic",Potency
CC(C)C(=O)OCc1cccc(OC(=O)[C@@H]2N3C(=O)[C@@H](NC(=O)Cc4ccccc4)[C@H]3SC2(C)C)c1,5.48% [at 42.5 µM] (inactive),
CC(C)CC(C)(N)C#N (stereo not given),-8.44% (inactive),
COc1cnc(NS(=O)(=O)c2ccc(N)cc2)nc1,4.87% [at 42.5 µM] (inactive),
CC1=CCCC(C)(C)C12CCC(C)O2 (stereo not given),1.95% (inactive),
CCc1ccccc1O,,inactive
CCCCC/C(C=O)=C\c1ccccc1,,inactive
Cc1[nH]c(=O)c(C#N)cc1-c1ccc2nccn2c1,1.27% [at 42.5 µM] (inactive),
Clc1cc(Cl)c2c(c1)N=C1CCCCCN1C2,-2.32% [at 42.5 µM] (inactive),
COc1cccc2c1C(=O)c1c(O)c3c(c(O)c1C2=O)C[C@@](O)(C(C)=O)C[C@@H]3O[C@H]1C[C@H](N)[C@H](O)[C@H](C)O1,15.8% [at 42.5 µM] (inactive),
C=CC(=O)OCCCC,,inactive
Cc1cc(C(C#N)c2ccc(Cl)cc2)c(Cl)cc1NC(=O)c1cc(I)cc(I)c1O (stereo not given),-7.68% [at 42.5 µM] (inactive),
O=C1CCCCCCCCCCCN1,,inactive
Cc1cccc(N(C)C(=S)Oc2ccc3c(c2)C2CCC3C2)c1 (stereo not given),-10.3% [at 42.5 µM] (inactive),
Nc1ccc(S(=O)(=O)Nc2ccccn2)cc1,2.17% [at 42.5 µM] (inactive),
CC(C)NCC(O)COc1cccc2ccccc12 (stereo not given),,inactive
Cc1c(C(=O)c2c[nH]n(C)c2=O)ccc(S(C)(=O)=O)c1C1=NOCC1,-0.63% [at 42.5 µM] (inactive),
CN(C)CCOC(c1ccccc1)c1ccccc1 (tested in a mixture with another compound),-0.865% (inactive),
N#CSCC(=O)O,0.371% [at 42.5 µM] (inactive),
Oc1ccc2c(c1)OCO2,-7.06% (inactive),
CC(=O)Nc1ccc(S(=O)(=O)Cl)cc1,15.3% (inactive),

SMILES,"viability change, negative = cytotoxic",Potency
O=C1CCc2cc(OCCCCc3nnnn3C3CCCCC3)ccc2N1,-1.87% [at 42.5 µM] (inactive),
Nc1ncnc2c1ncn2[C@H]1CC[C@@H](CO)O1,15.1% (inactive),
CCOCCO,,inactive
Cc1cccc(Cl)c1,1.44% (inactive),
C=C1c2cccc(O)c2C(O)=C2C(=O)[C@]3(O)C(O)=C(C(N)=O)C(=O)[C@@H](N(C)C)[C@@H]3[C@@H](O)[C@H]12,5.53% [at 42.5 µM] (inactive),
CCCCCN=C(N)N/N=C/c1c[nH]c2ccc(OC)cc12,,29.8 µM (active)
Cc1nc(-c2ccc3c(c2)CCN(CCC2CCC(NC(=O)/C=C/c4ccc(F)cc4)CC2)CC3)no1 (stereo not given),0.472% [at 42.5 µM] (inactive),
O=C(O)CCS,-1.72% (inactive),
CCCCCCCCCC[N+](C)(C)[O-],4.98% (inactive),
COc1ccc(CN(CCN(C)C)c2ncccn2)cc1,11.1% [at 42.5 µM] (inactive),
C[C@H]1C[C@H]2[C@@H]3CCC4=CC(=O)C=C[C@]4(C)[C@H]3C(=O)C[C@]2(C)[C@@]1(O)C(=O)CO,-2.3% [at 42.5 µM] (inactive),
CCN(CCC#N)c1ccc(N=Nc2c(Cl)cc([N+](=O)[O-])cc2Cl)cc1,-2.71% (inactive),
CC(C)C[C@H](NC(=O)[C@H](CCc1ccccc1)NC(=O)CN1CCOCC1)C(=O)N[C@@H](Cc1ccccc1)C(=O)N[C@@H](CC(C)C)C(=O)[C@@]1(C)CO1,-0.0993% [at 42.5 µM] (inactive),
Cc1ccc(NC=O)c(C)c1,0.598% (inactive),
COc1c(C)c2c(c(O)c1C/C=C(\C)CCC(=O)OCCN1CCOCC1)C(=O)OC2,11.6% [at 42.5 µM] (inactive),
CC(=O)Nc1c(I)cc(I)c(C(=O)O)c1I,-2.56% [at 42.5 µM] (inactive),
COc1cccc(O)c1O,10.1% (inactive),
CC(=O)/C=C/c1ccco1,-5.05% (inactive),
CCCC(CCC)(C(=O)OCC)C(=O)OCC,6.89% [at 42.5 µM] (inactive),
CC(N)=O,-0.841% [at 240 µM] (inactive),
